These results are taken from PubChem BioAssay AID1851 (National Center for Advancing Translational Sciences (NCATS), 2009).

Screen size: about 16,000 compounds; about 5,100 (32%) were called active. Not shown: some 25% with an inconclusive outcome. The list shows a part of the results. Unmarked numbers belong to inactive results. Calls follow the shape of the dose curve; as a rule, active = well fitted curve in the direction sought with a large enough effect; inconclusive = small, poorly fitted or top-dose-only effect, or effect the other way; inactive = no such curve, though single readings can be large or run the other way.

As usually defined, the AC50 is the concentration at which the activity in the assay is half-maximal.
% is scaled to controls: 0 for no effect and ±100 for the full control effect.

Chain of Cytochrome P450 3A4 (Homo sapiens) (P08684 whole entry, looked up): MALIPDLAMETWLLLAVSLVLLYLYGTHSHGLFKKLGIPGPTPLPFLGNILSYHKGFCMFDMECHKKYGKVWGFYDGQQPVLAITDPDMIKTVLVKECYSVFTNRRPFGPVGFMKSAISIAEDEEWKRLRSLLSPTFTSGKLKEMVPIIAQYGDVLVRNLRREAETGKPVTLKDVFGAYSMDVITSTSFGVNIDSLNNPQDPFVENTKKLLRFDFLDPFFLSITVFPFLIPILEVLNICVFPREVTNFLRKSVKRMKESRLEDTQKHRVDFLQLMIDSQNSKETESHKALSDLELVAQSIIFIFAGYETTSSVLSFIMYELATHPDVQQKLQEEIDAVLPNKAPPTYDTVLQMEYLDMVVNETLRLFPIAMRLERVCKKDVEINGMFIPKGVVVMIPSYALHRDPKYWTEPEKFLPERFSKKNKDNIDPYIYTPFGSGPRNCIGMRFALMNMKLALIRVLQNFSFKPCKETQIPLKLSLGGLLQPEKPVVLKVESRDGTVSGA

This assay concerns the target Cytochrome P450 3A4 (Homo sapiens) (UniProt P08684). Description: Cytochrome panel assay with activity outcomes. The following applies: recombinant CYP, pro-luciferin dealkylation, luminescence, p450-cyp3a4; series mostly up to 57.1 µM; activity, negative = inhibition: at the top concentration.
Consider `CCNCc1cc(OCC)c(OCC(=O)NCCc2ccccc2)cc1Cl`, for which the half-maximal activity concentration (AC50) was 0.447 µM (active). As to `Cc1ccc(-c2cccc(OC(=O)c3ccccc3F)c2)cc1`, the “activity, negative = inhibition” value was -10.7%. Still for that read-out and setting: to `O=C(O)CN(CCN(CC(=O)O)CC(=O)O)CC(=O)O.[Mn]` belongs 1.35% [at 11.4 µM]; to `O=C(NCCCN1CCN(C2CCCCC2)CC1)Nc1ccccc1C(F)(F)F`, -2.67%. As to `O=C(Nc1ccccn1)c1ccco1`, the “activity, negative = inhibition” value was 10.3%. On to `S=c1[nH]nc(CCc2ccccc2)n1Cc1ccccc1`, for which the AC50 is 7.94 µM (active). Same read-out and setting: the figure for `C=CCSc1nn2c(=O)c3ccccc3nc2s1` is 20 µM (active). For `CCN(C(=O)CSc1nc2cc(C(=O)OC)ccc2c(=O)n1Cc1ccco1)c1cccc(C)c1`, the “activity, negative = inhibition” value was 16.4%. Turning to `O=C(CC(NS(=O)(=O)c1ccc(Cl)cc1)c1ccco1)NCc1ccco1` (stereo not drawn), the concentration at half-maximal activity (AC50) is 14.1 µM (active). Regarding `c1cc(-c2sc(-c3ccncc3)c(-c3ccncc3)c2-c2ccncc2)ccn1`, the concentration at half-maximal activity (AC50) is 0.316 µM (active). In the case of `N#CC(c1ccc(Cl)cc1)c1nc2ccccc2nc1C(F)(F)F` (stereo not drawn), the “activity, negative = inhibition” value is 15.3% [at 2.29 µM]. As to `CC[C@H](NC(C)C)[C@H](O)c1ccc(O)c2[nH]c(=O)ccc12`, the “activity, negative = inhibition” value is -10.3%. The same measure, in the same setting: the figure for `O=C(O)Cc1ccc(NC(=O)C2CCCCC2C(=O)O)cc1` (stereo not drawn) is -1.35%. In the case of `COCC(=O)N1CCC2(CC1)CCN(C(=O)Nc1ccc(OC)cc1)CC2`, the “activity, negative = inhibition” value is -9.58%. Turning to `C=C(CC1([C@@H](NP(=O)(c2ccccc2)c2ccccc2)[C@H]2C[C@@H]2CCCC)CC1)c1cccc(OC)c1`, the AC50 was 2.51 µM (active). As to `CCc1nnc(NC(=O)C2CCN(C(=O)NC3CCCCC3)CC2)s1`, the “activity, negative = inhibition” value is -25.1%. For `O=S(=O)(O)[C@@H](c1ccccc1)[C@@H](O)c1ccccc1`, the activity, negative = inhibition is -6.22% [at 11.4 µM]. Take `O=S(=O)(O)c1ccc(N=Nc2ccc3c(S(=O)(=O)O)cccc3c2O)c2ccccc12`: the activity, negative = inhibition was -9.88% [at 11.4 µM].

Regarding `CCC/C=C(\CCC)C(NS(=O)(=O)c1cccs1)c1ccc(C(=O)OC)cc1` (stereo not drawn), the AC50 was 3.16 µM (active).

On to `Nc1ccccc1Nc1ccccc1`, for which the activity, negative = inhibition is -23.8% [at 11.4 µM].

As to `CCN(CC)c1ccc2c(Cl)cc(=O)oc2c1`, the AC50 was 25.1 µM (active).

Turning to `Cc1ccc(C(=O)CN(C(=O)c2ccc(Cl)cc2)N2C(=O)c3ccccc3C2=O)cc1`, the AC50 was 10 µM (active). As to `CC(=O)COC(=O)CCc1nc2ccccc2[nH]c1=O`, the “activity, negative = inhibition” value was 10.3%. Same read-out and setting: to `NC(N)=N/N=C(\c1ccc(Cl)cc1)C1CC1` belongs -13.1% [at 11.4 µM]; to `C=CC[C@@H]1C=C[C@H](ON=C(C)C)[C@H](CO)O1`, -13.4% [at 11.4 µM]. `Brc1cc2c(cc1/C=N/Nc1nc(N3CCCC3)nc(N3CCOCC3)n1)OCO2`: the AC50 was 2.82 µM (active). Consider `COc1ccc(C(=O)N2CCC3(CCCN(C(=O)Nc4cccc(C#N)c4)C3)CC2)cc1`, for which the AC50 was 6.31 µM (active). In the case of `COc1ccc(C(=O)Nc2cccc(/C(C)=N/NC(=O)c3ccc([N+](=O)[O-])cc3)c2)cc1OC`, the activity, negative = inhibition is -28.5% [at 2.29 µM]. On the same count and under the same terms, the figure for `CN1CCN(S(=O)(=O)c2ccc3[nH]cc(C(=O)O)c(=O)c3c2)CC1` is -5.58%; for `CCc1cc(C(=O)NNC(=S)NCC2CCCO2)cs1` (stereo not drawn) it is -21.7%.

For the molecule `COc1ccc(Sc2nc3ccccc3n3c(C(F)(F)F)nnc23)cc1`, the activity, negative = inhibition was -0.72% [at 11.4 µM]. In the case of `c1cncc(CNc2ncncc2-c2ccc3c(c2)OCO3)c1`, the AC50 is 0.398 µM (active). On to `CCOc1ccc(-c2cc(CCCC(=O)Nc3cc(OC)ccc3OC)no2)cc1`, for which the AC50 was 3.55 µM (active).

Turning to `O=C(Oc1ccccc1)N1CCC2(CCCN(c3ccccn3)C2)CC1`, the concentration at half-maximal activity (AC50) was 25.1 µM (active). `CCCCNC(=O)C(=O)c1ccccc1NC(C)=O`: the “activity, negative = inhibition” value is -7.34%. The same measure, in the same setting: to `Cc1ccc(Oc2nn[nH]n2)cc1` belongs 0.361%. For `Cc1ccccc1-n1nc2c(c1NC(=O)c1c(-c3ccccc3Cl)noc1C)CSC2`, the AC50 is 1.12 µM (active). As for `O=C(CSc1ccccc1C(=O)O)NCc1ccco1`, the “activity, negative = inhibition” value was -4.45%. As for `COc1cccc(-c2ccc3ncnc(N(C)C)c3c2)c1`, the concentration at half-maximal activity (AC50) was 7.94 µM (active). Turning to `Cc1ccc(-c2ccc(CCC(=O)O)o2)cc1`, the “activity, negative = inhibition” value is -10.7%. For the molecule `O=C(COc1ccc(Br)cc1)Nc1ccc([N+](=O)[O-])cn1`, the “activity, negative = inhibition” value was -23.2%. With `O=C(O)c1nnsc1COCc1ccccc1`, the activity, negative = inhibition is -0.287% [at 11.4 µM]. Turning to `CN(Cc1ccco1)c1ncncc1-c1cccc(C#N)c1`, the concentration at half-maximal activity (AC50) was 7.94 µM (active). Regarding `CCOC(=O)c1c(NC(=O)Cn2nc([N+](=O)[O-])c(Br)c2C)sc2c1CCC(C)C2` (stereo not drawn), the activity, negative = inhibition was -21.8% [at 2.29 µM]. Regarding `CC(C)c1cc(CN(C)C)c(O)c(C(C)(C)C)c1`, the activity, negative = inhibition is -5.68% [at 11.4 µM]. Turning to `COc1ccccc1CCn1c(=O)c(-c2ccc(Cl)cc2)nc2cncnc21`, the AC50 is 3.98 µM (active). For `c1cc(NC2CC2)nc(-c2ccoc2)n1`, the AC50 was 5.01 µM (active). Turning to `COc1cc(CNCc2cccs2)cc(Br)c1OC`, the AC50 was 7.08 µM (active). Same read-out and setting: to `COc1ccc(OC)c(NC(=O)c2c3c(nc4ccccc24)CCC3)c1` belongs 7.08 µM (active).

For the molecule `O=C(O)C[C@@H](C(=O)O)C1c2ccccc2-c2ccccc21`, the activity, negative = inhibition is -5.49% [at 11.4 µM]. Same read-out and setting: to `CCCCN(C)CCCNC(=O)c1ccc(N2CCCC2=O)cc1` belongs -1.44%. As to `CC(C)SC(=N)N`, the “activity, negative = inhibition” value was -8.48%.

Take `OCCCNCc1ccccn1`: the activity, negative = inhibition is -7.75% [at 11.4 µM]. On to `CCOc1cc(C2NN=C(c3ccccc3)S2)ccc1OCc1ccccc1Cl` (stereo not drawn), for which the activity, negative = inhibition is 7.68% [at 2.29 µM]. Same read-out and setting: to `NC(=O)OCC(COC(N)=O)c1ccccc1` belongs -10.4%. In the case of `O=C(Nc1ccc(N=Nc2ccccc2)cc1)c1ccc(Cl)cc1Cl`, the “activity, negative = inhibition” value was -0.112%. For the molecule `C[N+](C)(C)c1nc(N)nc2c1ncn2[C@H]1O[C@@H](CO)[C@@H](O)[C@H]1O`, the activity, negative = inhibition was 16.1% [at 11.4 µM]. `COCCn1c(=O)c(CCc2ccccc2)nc2cnc(N(C)C)nc21`: the AC50 was 15.8 µM (active). For the molecule `C=CCSc1ccsc1C(=O)O`, the “activity, negative = inhibition” value is -6.67%. Same read-out and setting: the figure for `COc1cc(Cn2cnnn2)ccc1O` is -9.86%; for `O=C1C=CC(=Nc2cccc3c(N=C4C=CC(=O)O4)cccc23)O1` it is -24.5% [at 11.4 µM].

Consider `S=c1[nH]c2cc(Cl)ccc2s1`, for which the activity, negative = inhibition is -16.9% [at 2.29 µM].

For the molecule `COc1cccc(-c2cc(NCc3ccccc3)ncn2)c1`, the AC50 is 25.1 µM (active).

With `C[C@@](O)(CNS(=O)(=O)c1ccccc1)c1ccccc1`, the activity, negative = inhibition is -21.9% [at 11.4 µM]. Turning to `c1ccc2c(CN3CCN(Cc4c[nH]c5ccccc45)CC3)c[nH]c2c1`, the activity, negative = inhibition is -20.1% [at 11.4 µM]. The same measure, in the same setting: to `Cc1c(C(=O)O)nc(/C=C\C(=O)O)[nH]c1=O` belongs -3.36% [at 11.4 µM].

On to `O=C(CN1CCCCC1)Nc1nnc(-c2ccc([N+](=O)[O-])cc2)s1`, for which the AC50 was 7.94 µM (active). The same measure, in the same setting: to `CCOCCCN1CC(C(=O)NCCc2ccc(C)cc2)CC1=O` (stereo not drawn) belongs 15.8 µM (active). In the case of `COc1ccc(-c2nn3cnnc3s2)cc1OC`, the AC50 is 14.1 µM (active). Still for that read-out and setting: to `CCc1c(C)nc(N)n2c(SCC(=O)Nc3ccccc3)nnc12` belongs 17.8 µM (active). Turning to `FC(F)(F)c1ccccc1-c1ccc2ncnc(NC3CC3)c2c1`, the AC50 is 1.58 µM (active). Still for that read-out and setting: the figure for `CCOc1ccc(-n2c(SCC(=O)Nc3ccccc3C)n[nH]c2=O)cc1` is 12.6 µM (active). Consider `COc1ccc(OC)c(C2CC(=O)C3=C(C2)NC(=O)CC3c2ccc(O)c(OC)c2)c1` (stereo not drawn), for which the half-maximal activity concentration (AC50) is 8.91 µM (active). For the molecule `CNC(=O)c1nnn(Cc2ccccc2)c1NC(=O)C(F)(F)F`, the “activity, negative = inhibition” value was 11.1%.

For `O=C(c1ccncc1)N1CCC[C@@]2(CCN(c3ccccn3)C2)C1`, the AC50 was 7.94 µM (active).

As for `O=C(Nc1ccccc1N1CCN(C(=O)c2ccccc2)CC1)c1cc(Br)ccc1Cl`, the AC50 was 3.55 µM (active). `CN1C(=O)/C(=C\c2ccccc2)Sc2ccc(C(=O)N3CCN(c4ccccn4)CC3)cc21`: the concentration at half-maximal activity (AC50) was 14.1 µM (active). The same measure, in the same setting: to `CN=C1N[C@H](c2ccccc2)N(c2ccccc2)S1` belongs 31.6 µM (active). On the same count and under the same terms, to `O=C(c1ccc2c(=O)n(Cc3ccco3)c(=S)[nH]c2c1)N1CCN(c2ccccc2)CC1` belongs 6.31 µM (active).

Take `N#CCCn1c(=O)c(-c2ccc(F)cc2)nc2cnc(OCc3ccccc3)nc21`: the AC50 is 15.8 µM (active). The same measure, in the same setting: the figure for `C/C(CCN1CCCc2nc(C)c(C)cc21)=N\O[C@@H](C)CN1CCCCc2nc(C)c(C)cc21` is 3.98 µM (active); for `CCOC(=O)c1cnn(CCOC(=O)C(C)(C)C)c1NC(=O)C(C)(C)C` it is 12.6 µM (active). Still for that read-out and setting: to `Cc1ccc(S(=O)(=O)N2CCN(C(=O)C3COc4ccccc4O3)CC2)cc1C` (stereo not drawn) belongs 11.2 µM (active). For the molecule `O=C(O)CCCCCn1c(SCC(=O)N2CCCC2)nc2ccsc2c1=O`, the “activity, negative = inhibition” value is -2.61%. Still for that read-out and setting: the figure for `CCS(=O)(=O)N1CCC(C(=O)NCc2ccco2)CC1` is 3.51%. Consider `Cc1ccc(S(=O)(=O)NCCn2c(C)cc3ccccc32)cc1`, for which the AC50 is 5.01 µM (active). On to `O=c1oc2ccccc2cc1-c1csc(NN=C2CCCCC2)n1`, for which the concentration at half-maximal activity (AC50) was 3.98 µM (active). As for `N#CC1=C(N)OC2=C(C(=O)CCC2)C12CCC1(CC2)OCCO1`, the “activity, negative = inhibition” value is -15.2%.
